SMILES strings stand for the structures. Several values for one entry are separate records, joined by “and”; a condition that tells them apart may be missing. Equal entries are not always repeated. Records with an inconclusive call do not appear. Activity calls are given as the source filed them. Calls follow the shape of the dose curve; as a rule, active = well fitted inhibition curve with a large enough effect; inconclusive = small, poorly fitted or top-dose-only effect; inactive = flat fitted curve, though single readings scatter.
% is scaled to controls: 0 for no effect and ±100 for the full control effect; potency is read from the fitted curve at half-maximal effect.

Sequence of Voltage-gated inwardly rectifying potassium channel KCNH2 (Homo sapiens) (Q12809 whole entry, looked up): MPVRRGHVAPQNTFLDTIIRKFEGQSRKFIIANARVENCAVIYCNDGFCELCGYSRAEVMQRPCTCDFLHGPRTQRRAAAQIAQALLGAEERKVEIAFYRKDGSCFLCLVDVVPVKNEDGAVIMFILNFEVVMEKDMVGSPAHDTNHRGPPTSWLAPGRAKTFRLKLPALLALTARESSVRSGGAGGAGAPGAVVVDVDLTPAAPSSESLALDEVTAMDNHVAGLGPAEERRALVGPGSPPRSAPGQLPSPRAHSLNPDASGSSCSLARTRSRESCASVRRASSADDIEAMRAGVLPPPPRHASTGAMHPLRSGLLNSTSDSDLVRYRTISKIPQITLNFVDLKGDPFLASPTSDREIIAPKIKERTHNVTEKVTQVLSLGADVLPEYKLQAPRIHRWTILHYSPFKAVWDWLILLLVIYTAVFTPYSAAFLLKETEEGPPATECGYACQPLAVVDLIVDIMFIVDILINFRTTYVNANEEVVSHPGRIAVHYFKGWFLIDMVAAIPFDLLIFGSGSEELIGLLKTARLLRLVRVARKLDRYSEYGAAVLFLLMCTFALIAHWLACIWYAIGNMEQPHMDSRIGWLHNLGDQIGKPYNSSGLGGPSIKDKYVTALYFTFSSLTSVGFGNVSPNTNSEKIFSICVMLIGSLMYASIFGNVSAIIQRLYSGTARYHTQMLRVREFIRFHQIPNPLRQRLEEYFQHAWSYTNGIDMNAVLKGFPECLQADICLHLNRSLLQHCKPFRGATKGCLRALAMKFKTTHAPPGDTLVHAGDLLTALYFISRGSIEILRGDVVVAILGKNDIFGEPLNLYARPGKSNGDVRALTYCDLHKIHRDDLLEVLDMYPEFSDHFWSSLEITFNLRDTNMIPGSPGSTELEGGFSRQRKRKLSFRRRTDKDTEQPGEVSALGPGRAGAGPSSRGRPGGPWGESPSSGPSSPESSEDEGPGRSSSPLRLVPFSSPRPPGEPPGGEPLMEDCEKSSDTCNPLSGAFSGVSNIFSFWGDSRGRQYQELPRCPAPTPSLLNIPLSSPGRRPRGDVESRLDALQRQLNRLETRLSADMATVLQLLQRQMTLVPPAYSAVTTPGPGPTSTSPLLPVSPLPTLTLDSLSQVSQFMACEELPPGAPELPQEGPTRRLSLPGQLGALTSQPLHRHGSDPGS

The assay addresses Voltage-gated inwardly rectifying potassium channel KCNH2 (Homo sapiens) (UniProt Q12809). Briefly: qHTS Assay for Small Molecule Inhibitors of the Human hERG Channel Activity (AID 588834).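 Also: lower thallium flux fluorescence means stronger hERG block; nearly all actives have a fitted effect of over 50% in size.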 As to activity change, negative = inhibition: top concentration of the series differs between compounds. Particulars: U2OS BacMam hERG, FluxOR thallium flux fluorescence; series mostly up to 46.1 µM; activity change, negative = inhibition: at the top concentration. In short, it runs like this:
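Kinetic FDSS fluorescence; U2OS + hERG BacMam (~100 virus particles/cell); FluxOR Tl+ flux; ~10 min cpd; AC50 (Hill).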
For orientation: qHTS replaces the single test concentration by a dilution series.
Turning to `CC(C)(Sc1ccc(CCN(CCCCC2CCCCC2)C(=O)NC2CCCCC2)cc1)C(=O)O`, the “activity change, negative = inhibition” value was -27.8% (inactive).
With `C1COC(NC(C2CC2)C2CC2)=N1`, the Potency entry is “inactive”.
Turning to `CCC(C)N(C)C(=O)c1cc2ccccc2c(-c2ccccc2Cl)n1` (centres undefined), the “activity change, negative = inhibition” value was -14.8% (inactive).
Turning to `Cc1oncc1C(=O)Nc1ccc(C(F)(F)F)cc1`, the Potency entry is “inactive”.
Still for that read-out and setting: the value for `CCOC(=O)C1=C[C@]2(CC)CCCN3CCc4c(n1c1ccccc41)[C@@H]32` was 141 nM (active) and 31.6 nM (active).
With `CCCc1nc2c(C)cc(-c3nc4ccccc4n3C)cc2n1Cc1ccc(-c2ccccc2C(=O)O)cc1`, the “activity change, negative = inhibition” value is -28.9% (inactive).
Same read-out and setting: for `C#Cc1cccc(Nc2ncnc3cc(OCCOC)c(OCCOC)cc23)c1` the value was 1.85% (inactive); for `CCc1ccc(CCOc2ccc(CC3SC(=O)NC3=O)cc2)nc1` (centres undefined), 6.31% (inactive).
Take `Cc1cc2c(C(C)C)c(O)c(O)c(C=O)c2c(O)c1-c1c(C)cc2c(C(C)C)c(O)c(O)c(C=O)c2c1O`: the “activity change, negative = inhibition” value is -0.641% (inactive).
On to `OC(CN1CCC(Cc2ccc(F)cc2)CC1)c1ccc(Cl)cc1` (centres undefined), for which the Potency is 17.8 nM (active).
As to `Nc1nc2[nH]cc(CCc3ccc(C(=O)N[C@@H](CCC(=O)O)C(=O)O)cc3)c2c(=O)[nH]1`, the “activity change, negative = inhibition” value was 16.4% (inactive).
As to `c1ccc([C@H]2CN3CCSC3=N2)cc1`, the Potency entry was “inactive”.
As to `Cc1cnc(NC(=O)C2=C(O)c3ccccc3S(=O)(=O)N2C)s1`, the Potency result was “inactive”.
`NNCCc1ccccc1`: the “activity change, negative = inhibition” value is -13.3% [at 20.6 µM] (inactive).

The values are drawn from PubChem BioAssay (NCATS).
